In PubChem BioAssay AID1159580 (chemical genetic matrix, 2015):
Among all 5,500 compounds or so, about 2,000 (36%) were called active. About 18% were inconclusive and are not listed. Cut-off read from the data, not from the text of the source: active = normalized growth mostly below about 0.91 (no sharp cut-off); inconclusive = no clear call, values can overlap the other calls; inactive = mostly above about 0.92. The list shows a part of the results.

Experiment: chemical genetic growth profiling, strain panel (AID 1159580);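 note: tested at 20 µM; growth read once vehicle control cultures reached saturation at 30 °C; 1 = growth at the plate median or of vehicle wells; lower values mean less growth of the strain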
Settings: growth OD

Measured: normalized growth

CC(C)(C)OC(=O)N1CCC(C(N)=O)CC1
inactive: S. cerevisiae deletion strains, locus YAL013W, strain DEP1, stronger effect = lower value 0.997 | S. cerevisiae deletion strains, locus YBR229C, strain ROT2, stronger effect = lower value 1.01 | S. cerevisiae deletion strains, locus YCL061C, strain MRC1, stronger effect = lower value 1.02 | S. cerevisiae deletion strains, locus YDL101C, strain DUN1, stronger effect = lower value 1.01 | S. cerevisiae deletion strains, locus YDR150W, strain NUM1, stronger effect = lower value 1.01 | S. cerevisiae deletion strains, locus YEL061C, strain CIN8, stronger effect = lower value 1.01 | S. cerevisiae deletion strains, locus YGR078C, strain PAC10, stronger effect = lower value 1.01 | S. cerevisiae deletion strains, locus YHR030C, strain SLT2, stronger effect = lower value 1.08 | S. cerevisiae deletion strains, locus YHR087W, strain rtc3, stronger effect = lower value 1.01 | S. cerevisiae deletion strains, locus YJR043C, strain POL32, stronger effect = lower value 1.01 | S. cerevisiae deletion strains, locus YJR075W, strain HOC1, stronger effect = lower value 1.01 | S. cerevisiae deletion strains, locus YLR039C, strain RIC1, stronger effect = lower value 1.04 | S. cerevisiae deletion strains, locus YLR058C, strain SHM2 (second series), stronger effect = lower value 1.01 | S. cerevisiae deletion strains, locus YLR085C, strain ARP6, stronger effect = lower value 1.02 | S. cerevisiae deletion strains, locus YLR262C, strain YPT6, stronger effect = lower value 1.07 | S. cerevisiae deletion strains, locus YML094W, strain GIM5, stronger effect = lower value 1.03 | S. cerevisiae deletion strains, locus YMR219W, strain ESC1, stronger effect = lower value 1.01 | S. cerevisiae deletion strains, locus YMR263W, strain SAP30, stronger effect = lower value 1.02 | S. cerevisiae deletion strains, locus YMR307W, strain GAS1, stronger effect = lower value 1.04 | S. cerevisiae deletion strains, locus YNL153C, strain GIM3, stronger effect = lower value 1.01 | S. cerevisiae deletion strains, locus YNL298W, strain CLA4 (second series), stronger effect = lower value 1.03 | S. cerevisiae deletion strains, locus YNL322C, strain KRE1, stronger effect = lower value 1.02 | S. cerevisiae deletion strains, locus YNR030W, strain Alg12, stronger effect = lower value 1.03 | S. cerevisiae deletion strains, locus YPL055C, strain LGE1, stronger effect = lower value 1.01 | S. cerevisiae deletion strains, locus YPL241C, strain CIN2, stronger effect = lower value 1.03 | S. cerevisiae deletion strains, locus YPR135W, strain CTF4, stronger effect = lower value 0.974 | S. cerevisiae strains, strain wild type, stronger effect = lower value 1.02
